Experiment in all cases: NCI-60 one-dose screen, 48 h (100 = growth as untreated, 0 = no growth, -100 = all killed)
Assay [1] deals with HCT-15 colon. The note with it: 10 µM.
The subject of assay [2] is HT29 colon. The note with it: 10 µM.
Assay [3] deals with SNB-75 CNS. The note with it: 10 µM.
In assay [4] the test system is SNB-19 CNS. The note with it: 10 µM.
The subject of assay [5] is U251 CNS. The note with it: 10 µM.
The subject of assay [6] is PC-3 prostate. The note with it: 10 µM.
Assay [7] concerns SK-MEL-5 melanoma. The note with it: 10 µM.
The test system of assay [8] is UACC-62 melanoma.
The subject of assay [9] is LOX IMVI melanoma. The note with it: 10 µM.
Assay [10] deals with SK-MEL-28 melanoma. The note with it: 10 µM.

Values joined by “and” are separate entries in the source; they are usually repeats but may differ in a detail not shown here. Equal entries are not always repeated. Compounds without any hit were thinned out: in the full panel of roughly 83,000, 20% have a hit.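 In brief: 96-well plates, 48 h treatment, single concentration, percent growth endpoint.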 Active and inactive are the calls of the source. Rule for the calls: active = growth percent below 10; inactive = the rest.

Take `O=[N+]([O-])/C=C/c1ccc([N+](=O)[O-])cc1`: the growth in assay [1] is -30.1% (active) and 12.6% (inactive); in assay [2] it was -46.8% (active) and 72.9% (inactive); in assay [3], 48.7% (inactive) and 90.1% (inactive); in assay [4], 72.6% (inactive) and 96.2% (inactive); in assay [5] it was -16.5% (active) and 87.8% (inactive); in assay [6], 43.4% (inactive) and 92% (inactive). The growth was 97.9% (inactive) in assay [7]; 71.5% (inactive) and 81.1% (inactive) in [8] (10 µM unless noted); -90.1% (active) and 70% (inactive) in assay [9]; 82.2% (inactive) and 103% (inactive) in [10].

Turning to `CC[C@@]1(O)C[C@H](OC2CC(N(C)C)C(O)C(C)O2)c2c(cc3c(c2O)C(=O)c2c(O)ccc(O)c2C3=O)[C@H]1C(=O)OC` (stereo partly drawn), the growth in assay [1] is -43% (active); in [2], -20.5% (active); in assay [3], -88% (active); in assay [4], -36.9% (active); in assay [5], -90.8% (active); in assay [6], -57.4% (active). Further, the growth is -100% (active) in assay [7], -91.4% (active) in [8] (10 µM unless noted) and -85.1% (active) in [9].

`CC(C)C1(NC(=O)C2CC3c4cccc5[nH]cc(c45)CC3N(C)C2)OC2(O)C3CCCN3C(=O)C(Cc3ccccc3)N2C1=O` (stereo not drawn): the growth in assay [1] is 89.3% (inactive); in assay [2] it was 101% (inactive); in [3] it was -1.61% (active); in [4], 102% (inactive); in assay [5] it was 98.8% (inactive); in [6] it was 81.1% (inactive). Moreover, the growth in assay [7] is 89.8% (inactive); in assay [8] (10 µM unless noted), 86.4% (inactive); in assay [9], 91% (inactive).

Regarding `COC12C(COC(N)=O)C3=C(C(=O)C(C)=C(N)C3=O)N1CC1C2N1C` (stereo not drawn), the growth in [1] is 33.2% (inactive); in assay [2], 8.04% (active); in assay [3], 32.9% (inactive); in assay [4], 39.1% (inactive); in [5], 43% (inactive); in [6], 47% (inactive). The growth in assay [7] was 11.6% (inactive); in [8] (10 µM unless noted), 46.3% (inactive); in [9], 28.3% (inactive).

Take `C/C(=C\c1ccc(Cl)c(Cl)c1)[N+](=O)[O-]`: the growth in assay [1] is -66.8% (active) and 101% (inactive); in assay [2], -52.3% (active) and 102% (inactive); in [3], 90.3% (inactive); in assay [4] it was 87.4% (inactive) and 103% (inactive); in assay [5], -23.9% (active) and 87.8% (inactive); in assay [6], -35% (active) and 85.2% (inactive). Moreover, the growth is 84.5% (inactive) and 101% (inactive) in assay [7]; 13.5% (inactive) and 92.4% (inactive) in [8] (10 µM unless noted); -75.1% (active) and 90.1% (inactive) in assay [9]; -24.5% (active) and 103% (inactive) in assay [10].

Regarding `CC1CCC2(OC1)OC1C(O)C3C4CCC5CC(OC6OC(CO)C(OC7OC(CO)C(O)C(OC8OCC(O)C(O)C8O)C7OC7OC(CO)C(O)C(OC8OC(CO)C(O)C(O)C8O)C7O)C(O)C6O)C(O)CC5(C)C4CCC3(C)C1C2C` (stereo not drawn), the growth is 37.3% (inactive) in [1]; -40.5% (active) in [2]; -32% (active) in [3]; -71.7% (active) in assay [4]; -51.1% (active) in assay [5]; -93.4% (active) in assay [6]. For the same compound, the growth was -62.2% (active) in assay [7]; 22.5% (inactive) in [8] (10 µM); -89.7% (active) and -92% (active) in assay [8] (100 µM); -69.8% (active) in assay [9].

As to `ClCc1ccc2ccccc2n1`, the growth in [1] is 103% (inactive); in assay [2] it was 94.1% (inactive); in assay [3] it was 81.8% (inactive); in [4], 103% (inactive); in assay [5], 103% (inactive); in [6], 92.1% (inactive). The growth in assay [7] was 91% (inactive); in assay [8] (10 µM unless noted) it was 74.9% (inactive); in assay [9], 80.5% (inactive); in [10] it was 110% (inactive).

For the compound `COc1cc2c(c(OC)c1OC)-c1ccc(O)c(=O)cc1[C@@H](NC(C)=O)CC2`, the growth in [1] is 38.3% (inactive); in [2], 29.9% (inactive); in assay [3], 67.5% (inactive); in assay [4], 38% (inactive); in [5], 24.6% (inactive); in assay [6], 25.2% (inactive). Further, the growth was 55.8% (inactive) in [7]; 55.2% (inactive) in [8] (10 µM); -41.5% (active) in assay [8] (100 µM); 44.1% (inactive) in assay [9]; 68.3% (inactive) in assay [10].

On to `NC(Cc1ccccc1)c1ccccc1` (stereo not drawn), for which the growth in [1] was 110% (inactive) and 97.8% (inactive); in [2], 106% (inactive) and 95.1% (inactive); in [3], 93.9% (inactive) and 84.8% (inactive); in assay [4] it was 105% (inactive) and 99.7% (inactive); in assay [5] it was 103% (inactive) and 102% (inactive); in assay [6], 84.8% (inactive) and 90% (inactive). Also, the growth is 94.1% (inactive) and 100% (inactive) in assay [7]; 99.8% (inactive) and 91.6% (inactive) in assay [8] (10 µM unless noted); 92.2% (inactive) and 97.5% (inactive) in [9]; 101% (inactive) and 110% (inactive) in assay [10].

Turning to `CC12OOC(c3ccccc31)c1c2ccc2ccccc12` (stereo not drawn), the growth was -93.2% (active) in [1]; -81.3% (active) in [2]; -20.4% (active) in assay [3]; 64.8% (inactive) in assay [4]; 50.3% (inactive) in assay [5]; -74.4% (active) in assay [6]. For the same compound, the growth in [7] is 61.7% (inactive); in assay [8] (10 µM unless noted), 59.6% (inactive); in assay [9] it was -91.2% (active).

`COC(=O)C1C(O)C(C)C(O)C(C)/C=C\C=C(C)C(=O)Nc2c(C)c(OC(C)=O)c3c(c2O)C(=O)C(C)=C2OCOC(=C23)C(C)=CC(C)(O)C(O)C(C)C1O` (stereo not drawn): the growth in [1] is 43.8% (inactive); in [2], 90.3% (inactive); in assay [3], 32.4% (inactive); in [4], 99.1% (inactive); in assay [5], 45.9% (inactive); in assay [6], 48.8% (inactive). For the same compound, the growth is 99% (inactive) in assay [7], 97.4% (inactive) in assay [8] (10 µM unless noted) and 78.7% (inactive) in assay [9].

Consider `COc1ccc(/C=C\[N+](=O)[O-])cc1OC`, for which the growth in [1] was 53.9% (inactive) and 17.4% (inactive); in [2], 41.3% (inactive) and 24.7% (inactive); in [3] it was 65.2% (inactive); in assay [4], 82.5% (inactive) and 63.1% (inactive); in assay [5], 56.2% (inactive) and 48.6% (inactive); in assay [6] it was 68.9% (inactive) and 77.1% (inactive). For the same compound, the growth is 72.6% (inactive) and 56.4% (inactive) in [7]; 74.1% (inactive) and 50% (inactive) in assay [8] (10 µM unless noted); 2.99% (active) and -69.2% (active) in [9]; 50.4% (inactive) in [10].

Regarding `COC(C(=O)C(O)C(C)O)C1Cc2cc3cc(OC4CC(OC(C)=O)C(OC5CC(O)C(OC)C(C)O5)C(C)O4)cc(O)c3c(O)c2C(=O)C1OC1CC(OC2CC(OC3CC(C)(O)C(OC(=O)C(C)C)C(C)O3)C(O)C(C)O2)C(O)C(C)O1` (stereo not drawn), the growth is 25.1% (inactive) in [1]; -2.06% (active) in assay [2]; -74% (active) in assay [3]; -4.78% (active) in assay [4]; 8.24% (active) in assay [5]; 1.13% (active) in [6]. Besides, the values for the growth in assay [7], in assay [8] (10 µM unless noted) and in [9] were -97.3% (active), -97% (active) and 1.99% (active), respectively.

On to `C/C1=C\[C@H](C)C[C@H](C)OC(=O)C[C@H](c2ccc(O)cc2)NC(=O)[C@@H](Cc2c(Br)[nH]c3ccccc23)N(C)C(=O)[C@H](C)NC(=O)[C@@H](C)C1`, for which the growth in assay [1] was -38.1% (active); in assay [2], -33.5% (active); in assay [3], -76.4% (active); in assay [4] it was -21.9% (active); in assay [5] it was -50.6% (active); in assay [6] it was -59.6% (active). The growth is -74.5% (active) in assay [7], -1.83% (active) in assay [8] (10 µM unless noted) and -32.7% (active) in [9].

On to `O=[N+]([O-])c1ccc(N2CCOCC2)c2c1no[n+]2[O-]`, for which the growth in [1] was -19.3% (active); in assay [2], -29.3% (active); in assay [3], -15.5% (active); in assay [4] it was 28.8% (inactive); in [5] it was 2.99% (active); in assay [6], 10.9% (inactive). The growth was 25.4% (inactive) in [7], -24.9% (active) in [8] (10 µM unless noted), -14.3% (active) in assay [9] and 49.3% (inactive) in [10].

Consider `Cc1cc([N+](=O)[O-])c2ccccc2[n+]1[O-]`, for which the growth in assay [1] was -25.7% (active) and -13.2% (active); in [2], -24.6% (active) and -48.6% (active); in assay [3], -63.6% (active) and -53.8% (active); in assay [4], -4.83% (active) and -14.1% (active); in assay [5], -12.7% (active) and -32.2% (active); in [6], -10.8% (active) and -56% (active). Further, the growth in assay [7] is -84% (active) and -58.2% (active); in [8] (10 µM unless noted) it was -55.5% (active) and -86.3% (active); in [9], 7.14% (active) and -48.7% (active); in assay [10], 41.8% (inactive) and 15.2% (inactive).

For `CC(=O)Nc1c2sscc-2n(C)c1=O`, the growth was -100% (active) in [1]; -76.2% (active) in assay [2]; -98.3% (active) in assay [3]; -100% (active) in assay [4]; -100% (active) in assay [5]; -95.9% (active) in [6]. Further, the growth in assay [7] is -100% (active); in [8] (10 µM unless noted), -99.2% (active); in assay [9], -98.3% (active).

As to `CCOP(=O)(OCC)C(O)c1ccccc1Cl` (stereo not drawn), the growth is 88.8% (inactive) in [1]; 105% (inactive) in assay [2]; 98.5% (inactive) in assay [3]; 105% (inactive) in [4]; 99.5% (inactive) in assay [5]; 98.3% (inactive) in assay [6]. Besides, the growth in assay [7] was 103% (inactive); in [8] (10 µM unless noted) it was 108% (inactive); in [9], 97.9% (inactive); in assay [10], 114% (inactive).

Regarding `CCCCCCCC[N+]12CN3CN(CN(C3)C1)C2`, the growth is 96.7% (inactive) in [1]; 112% (inactive) in assay [2]; 89.4% (inactive) in assay [3]; 90.1% (inactive) in assay [4]; 101% (inactive) in assay [5]; 96.7% (inactive) in [6]. Also, the growth is 98% (inactive) in assay [7], 91.7% (inactive) in [8] (10 µM unless noted), 97.5% (inactive) in [9] and 98.8% (inactive) in assay [10].

With `CC(Cc1ccc2c(c1)OCO2)NN` (stereo not drawn), the growth in assay [1] was 102% (inactive); in assay [2], 98.7% (inactive); in assay [3] it was 90.6% (inactive); in assay [4] it was 105% (inactive); in assay [5] it was 88.9% (inactive); in assay [6] it was 76.3% (inactive). The growth was 93.6% (inactive) in [7], 95.6% (inactive) in assay [8] (10 µM unless noted), 92.2% (inactive) in [9] and 105% (inactive) in assay [10].

Source of the values: PubChem BioAssay (NCI).
